# Compounds with a hit are over-represented: about 3.5% of the library has one in this group of screens.
# Autofluor counter: flagged as autofluorescent in microsphere protease counterscreen. compound autofluorescence counterscreen, microsphere flow cytometry; stronger effect = higher value. fluorescence intensity (no concentration beside the values). hit rate 3.1% among 360,000. AID 624483; in the data active means fluorescence intensity above about 16000; inconclusive means no clear call, values can overlap the other calls
# Anthrax LF inh2: Bacillus anthracis LF protease inhibitors, primary screen, biochemical, multiplex microsphere, MLPCN library | Lethal factor (Bacillus anthracis), P15917 | multiplex microsphere protease cleavage assay | inhibition, % at 10 µM | hit rate 0.12% among 360,000; further: plate controls were buffer without enzyme for full effect and enzyme alone for no effect
# BoNT A protease: BoNT/A light chain protease inhibitors, primary screen, biochemical, flow cytometry, MLPCN library. multiplex microsphere protease substrate cleavage. inhibition, % at 10 µM. hit rate 0.17% among 360,000. AID 588499, 2011; further: plate controls were buffer without enzyme for full effect and enzyme alone for no effect
# BoNT F protease: BoNT/F light chain protease inhibitors, primary screen, biochemical, flow cytometry, MLPCN library. Multiplex microsphere protease cleavage assay. inhibition, % at 10 µM. hit rate 0.22% among 360,000. AID 588497, 2011; in the data active means inhibition above about 35%, passing the limit was not always enough; inconclusive means no clear call, values can overlap the other calls; further: plate controls were buffer without enzyme for full effect and enzyme alone for no effect
# Starred values were filed as active, the others as inactive; ? = inconclusive. Unless noted, no stated cut-off is given here; in the data, active means inhibition above about 30%; inconclusive means no clear call, values can overlap the other calls; inactive means below that.
SMILES,Autofluor counter,Anthrax LF inh2,BoNT A protease,BoNT F protease
Cc1sc(NC(=O)c2ccc(Cl)s2)c(C(N)=O)c1C,16138*,-10,0,-2
O=c1c2cnn(-c3ccccc3)c2nc(-c2ccco2)n1-c1ccccc1,22323*,0,-1,-1
COCc1cc(=O)[nH]c(/N=C(\N)Nc2ccc(Cl)c(Cl)c2)n1,3843,?,-8,-57
O=C(O)Cc1ccc(C(=O)c2ccc(Cl)cc2Cl)s1,2305,-1,0,-3
CSc1ccccc1-n1nnnc1SCc1ccccc1,23954*,-5,?,-7
CC(C(=O)NC1CCCC1)N1CCN(Cc2ccccc2)CC1 (stereo not drawn),4743,2,0,-3
CCCCNC(=O)COC(=O)c1c2c(nc3ccccc13)/C(=C/c1cccs1)CC2,6060,25,39*,19
O=c1c2ccccc2sn1-c1ccc(S(=O)(=O)N2CCCCC2)cc1,6856,-6,17,-6
CC(C)/C=C/CN1CCN(CCCc2ccccc2)C(CCO)C1 (stereo not drawn),3375,-5,-3,-15
Cc1cccc(N2CCN(C(=O)CCNC(=O)Cn3ccc4ccccc4c3=O)CC2)c1C,19164*,-19,?,10
CC1(C)Cc2c(sc3nn[nH]c(=O)c23)CO1,4780,-2,0,-13
CC(=O)Nc1ccc(CN2CCN(c3cccc(C(F)(F)F)c3)CC2)cc1,17158*,-2,-2,-3
OC(CNCc1ccccc1)Cn1ccc2ccccc21 (stereo not drawn),3758,-3,2,-30
C/C(=N\Nc1nnc(C)c(=O)[nH]1)C(=O)O,23478*,-6,0,-1
O=C(NCCCO)C(=O)Nc1cc2c3c(c1)CCC(=O)N3CCC2,3753,-4,2,6
O=C(NC1CCCCC1)C(c1ccc(O)cc1)N(CC1CCCO1)C(=O)C1COc2ccccc2O1 (stereo not drawn),20282*,0,0,0
COc1ccc(N/C(N)=N/c2nc(CSc3ccc(Cl)cc3)cc(=O)[nH]2)cc1,10842,-1,0,-2
CCN(CC)CCC(O)(c1ccccc1)C1CCCCC1 (stereo not drawn),60438*,-209,-226,?
O=S1(=O)N=C(Oc2ccccc2)c2ccccc21,23213*,0,1,0
Cc1ccc(-c2nc3c(c(=O)c4ccccc4n3C)c(=O)n2-c2ccc(F)cc2)cc1,5145,-3,?,?
O=C(NCc1cccc(Cl)c1)c1cccnc1,18154*,-2,?,-9
COc1ccc(-c2nnc(CSc3nnc(-c4ccncc4)n3C3CCCCC3)o2)cc1OC,19681*,0,?,-1
O=C(O)Cn1c(O)c(C2=c3ccccc3=NC2=O)sc1=O,3737,-1,-2,-17
O=C(NCCO)OC1CC2CC1[C@H]1CCCCN1C2=O (stereo partly drawn),5863,-9,0,-1
Cc1nnc(SCC(=O)Nc2nc(C(C)(C)C)cs2)s1,21050*,1,?,-3
SMILES,Autofluor counter,Anthrax LF inh2,BoNT A protease,BoNT F protease
COc1ccc(-c2nc(-c3ccc(Br)cc3)no2)c(OC)c1,19523*,6,1,-2
COC(=O)c1cn(CCOc2ccc(C)cc2)c2ccccc12,22793*,-3,-2,-3
COc1cccc(CC2(CO)CCCN(Cc3sc(N4CCCC4)nc3Cl)C2)c1 (stereo not drawn),14488,-1,-3,2
CC(C)CC(=O)c1c[nH]c(C(=O)NCCCn2ccnc2)c1,19657*,-2,1,2
CCOC(=O)C1CCCN(c2c(NCCCN(CC)c3ccccc3)c(=O)c2=O)C1 (stereo not drawn),24139*,2,0,-6
Clc1cccc(Cl)c1CSc1cc2c(nn1)-c1ccccc1CC2,22710*,1,2,4
COc1ccccc1-c1c(C)nn2c(N)c(-c3ccccc3)cnc12,4105,-1,1,19
CSc1nc2ccc(Cl)cc2[nH]1,20323*,-9,5,9
COc1ccc(C(O)c2nc(/C=C/c3ccc(C(F)(F)F)cc3)cs2)cc1 (stereo not drawn),3503,-6,0,-5
O=C(CSc1nc(O)cc(=O)n1-c1ccccc1)NCc1ccccc1,16693*,-1,-2,-1
CCN1CCCc2cc(CN(CCN3CCOCC3)C(=O)Nc3ccc(C)c(C)c3)ccc21,20262*,-2,-2,-9
Cc1ccc2oc(=O)n(CC(=O)OCCC(C)C)c2c1,3320,0,0,-2
O=C(CSc1nnc2ncccn12)N1CCCCCC1,23133*,-4,-1,-5
CC(=O)COc1ccc2c(C)c(C)c(=O)oc2c1,3591,-1,0,-14
